# Compounds without any hit were thinned out: in the full panel of roughly 83,000, 20% have a hit.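 Percent growth is the endpoint: 0 to 100 indicates growth inhibition (40 means 60% inhibition), 0 means no net growth, and negative values indicate cell death.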 The source made the active and inactive calls. Rule for the calls: active = growth percent below 10; inactive = the rest.
# Tested on: MDA-MB-231 breast
# Assay: NCI-60 one-dose screen, 48 h (100 = growth as untreated, 0 = no growth, -100 = all killed)
# Conditions: 10 µM
row,SMILES,growth
1,Cc1ccc(C(=O)NCCCNc2nc(Nc3ccc(N4CCN(C)CC4)cc3)nc3ccsc23)cc1,44.4% (inactive)
2,O=C(c1ccc(-n2c(=O)[nH]c3ccccc3c2=O)cc1)N1CCOCC1,95.5% (inactive)
3,O=S(=O)(c1ccc(Cl)cc1)c1nc(-c2ccccc2)oc1S(=O)(=O)c1ccc(Cl)cc1,76.9% (inactive)
4,Cc1ccc(C(C)C)cc1NC(=O)c1ccccc1N(C)C,91.1% (inactive)
5,COc1ccc2[nH]c(O)c(N=NC(=O)COc3ccc(NC(=O)Nc4ccc(Cl)c(Cl)c4)cc3)c2c1,-89.7% (active)
6,COc1cccc(-c2nn(-c3ccccc3)cc2-c2ccnc(NCCCNC(=O)Nc3ccc(F)cc3)c2)c1,-1.32% (active)
7,CN1CCN(c2ccc(Nc3nc(NCCCNC(=O)c4ccc(F)cc4)c4sccc4n3)cc2)CC1,58.1% (inactive)
8,CC1(C)CC[C@]2(C(=O)Nc3ccccc3)CC[C@]3(C)C(=CC[C@@H]4[C@@]5(C)CC[C@H](N)C(C)(C)[C@@H]5CC[C@]43C)[C@H]2C1,71.7% (inactive)
9,C[C@H]1[C@H](C)CC[C@]2(COC(=O)CCC(=O)NCC#CCN3CCNCC3)CC[C@]3(C)C(=CC[C@@H]4[C@@]5(C)CCCNC(C)(C)[C@@H]5CC[C@]43C)[C@H]12,43.4% (inactive)
10,O=C(Nc1ccncc1)c1ccc(-n2c(=O)[nH]c3ccccc3c2=O)cc1,98.2% (inactive)
11,Cc1ccc(C(C)C)cc1NC(=O)c1ccccc1O,65.1% (inactive)
12,CCCS(=O)(=O)c1oc(-c2ccc(F)cc2)nc1S(=O)(=O)c1ccc(F)cc1,-91.9% (active)

# Source: PubChem BioAssay (NCI)
